CYP2C19 activ – activators of human cytochrome P450 2C19 | recombinant CYP2C19, luciferin-H EGE luminescence; hits give high values; 0 = fully inhibited enzyme, 1 = untreated enzyme | 96,000 tested, under 10 active | activation factor at 5 µM | P33261;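 active means activation factor of at least 2 at 5 µM in the primary screen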;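 further: 0 = wells with 2.5 mM tranylcypromine and 1 = vehicle-only wells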
CYP2C9 inh – blocks human cytochrome P450 2C9 | P11712 | CYP2C9 Supersomes, luciferin-H conversion, luminescence | inhibition, % at 5 µM | 96,000 tested, 20% active | AID 777;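 active means blocking of liver enzyme CYP2C9 beyond about 50% at 5 µM, limit read from the data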
Target sequence (P11712 whole entry, looked up): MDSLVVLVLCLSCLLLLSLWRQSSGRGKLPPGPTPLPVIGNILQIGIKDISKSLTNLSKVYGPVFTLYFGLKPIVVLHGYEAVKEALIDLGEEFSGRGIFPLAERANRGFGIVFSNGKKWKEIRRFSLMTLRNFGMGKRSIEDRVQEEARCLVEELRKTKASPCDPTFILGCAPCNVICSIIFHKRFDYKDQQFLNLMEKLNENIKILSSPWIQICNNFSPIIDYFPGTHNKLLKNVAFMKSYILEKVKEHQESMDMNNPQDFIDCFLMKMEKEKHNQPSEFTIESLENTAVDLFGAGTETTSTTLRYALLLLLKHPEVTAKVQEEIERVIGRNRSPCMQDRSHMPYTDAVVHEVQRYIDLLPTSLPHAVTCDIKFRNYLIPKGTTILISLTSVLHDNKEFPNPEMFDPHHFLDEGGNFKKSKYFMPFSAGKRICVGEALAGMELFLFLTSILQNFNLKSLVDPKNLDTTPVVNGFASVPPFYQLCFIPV
CYP2C19 inhib – inhibitors of human CYP2C19 | CYP2C19 Supersomes, luciferin-H EGE luminescence, 30 min | inhibition, % at 5 µM | 96,000 tested, 21% active | AID 778;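 active means CYP2C19 inhibition above a set limit at 5 µM in the primary screen, cut at about 50% in these data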;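 further: plate controls were negative control wells for no effect and 2.5 mM tranylcypromine positive control for full effect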
CYP2C9 act – increases human cytochrome P450 2C9 activity | P11712 | recombinant CYP2C9, luciferin-H conversion, luminescence; hits give high values; factor 1 = untreated enzyme, 0 = blocked | activation factor at 5 µM | 96,000 tested, 1.4% active;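 active means activation factor of 2 or more for CYP2C9 at a 5 µM dose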;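 further: 0 = sulfaphenazole-blocked wells and 1 = vehicle-only wells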
* hit, by the source's call. Only some compounds are listed: those with a hit (about 31% of all), similar ones and a draw of the others.

SMILES | CYP2C19 activ | CYP2C9 inh | CYP2C19 inhib | CYP2C9 act
N#CCc1nnc2n1-c1ccccc1CCC2 | 0.8 | 8.8 | 16.3 | 0.9
CNC(=O)c1sc(-c2ccc(Cl)cc2)nc1C | 0.9 | -17.2 | 10.0 | 1.2
CCn1cc(NC(=O)Nc2ccccc2C(=O)OC)c(C(N)=O)n1 | 1.1 | -1.6 | -8.6 | 1
COc1ccc2[nH]c(=O)c(CN(Cc3ccco3)Cc3nnnn3Cc3ccccc3)cc2c1 | 0.9 | -4.1 | 12.4 | 1
COc1ccc(S(=O)(=O)NNC(=O)c2cc3cc4ccccc4nc3s2)cc1 | 1.1 | -7.7 | -13.3 | 1.1
COc1ccc(NC(=O)CN2CCOCC2)cc1 | 0.6 | -3.3 | 39.8 | 1
Cn1c(NC(=O)c2ccccc2)c(-c2cccs2)c(=O)c2ccccc21 | 1.1 | 83.8* | -15.0 | 0.2
Cc1cccc(N2CCN(C(=O)c3cccn4c(=O)c5c(C)c(C)sc5nc34)CC2)c1C | 0.1 | 96.0* | 92.4* | 0
CC1(C)CC(=O)C(C=NCCN2CCN(C(=O)C34CC5CC(CC(C5)C3)C4)CC2)=C(O)C1 | 0.7 | 4.4 | 33.9 | 1
CCOC(=O)c1ccc(NC(=O)Nc2ccc3c4c(cccc24)C(=O)N3CC)cc1 | 1 | -3.6 | 3.1 | 1
CCOc1ccc(C(=S)N2CCOCC2)cc1OCC | 1.2 | -44.0 | -16.7 | 1.4
COc1ccc(S(=O)(=O)N2CCC(=O)N2)cc1 | 1 | 10.3 | 4.4 | 0.9
CCn1c(=O)cc(OCC(=O)NCc2cccnc2)c2ccccc21 | 1.1 | -4.6 | -9.8 | 1
Cc1ccc(S(=O)(=O)N(CC(=O)NCCC2=CCCCC2)Cc2ccccc2F)cc1 | 0.8 | 51.7* | 21.6 | 0.5
CC1(C)NC(=O)N(CNc2cc(Cl)ccc2Cl)C1=O | 0.1 | -205.5 | 88.3* | 3.1*
CC(C)C(c1nnnn1C1CCCC1)N1CCN(C(=O)c2ccco2)CC1 (stereo not given) | 1 | 50.3* | 4.6 | 0.5
O=C(Cn1nnc(-c2ccncc2)n1)N(C1CCCCC1)C1CCCCC1 | 0.1 | 87.4* | 87.3* | 0.1
CCOc1cc(C)nc(N2CCCC(C(=O)NCc3ccccc3F)C2)n1 (stereo not given) | 0.4 | -20.0 | 58.3* | 1.2
O=C(Nc1ccc(Cl)cc1)c1cc2nc(-c3ccco3)cc(C(F)(F)F)n2n1 | 0.8 | 70.9* | 16.7 | 0.3
CC(C)CCNc1nnnc2c1sc1nc(N3CCOCC3)c3c(c12)CC(C)(C)SC3 | 0.6 | 84.6* | 36.9 | 0.2
Cn1cnnc1SCC(=O)Nc1ccc2nc(SCc3cccc4ccccc34)sc2c1 | 0.4 | 38.4 | 58.6* | 0.6
CCOc1ccc2nc(NC(=O)CCC(=O)c3cccs3)sc2c1 | 1 | 1.5 | 2.6 | 1
Cc1ccc(C(C(=O)NC2CCCCC2)N(Cc2cccnc2)C(=O)C2COc3ccccc3O2)o1 (stereo not given) | 0.6 | 27.8 | 38.7 | 0.7
O=C(Nc1ccccc1)/C(=C\c1ccncc1)NC(=O)c1ccccc1 | 0 | 95.6* | 100.3* | 0
CCCn1nc(C(=O)N2CCc3ccccc3C2)c2ccccc2c1=O | 0.7 | 37.8 | 32.9 | 0.6
SMILES | CYP2C19 activ | CYP2C9 inh | CYP2C19 inhib | CYP2C9 act
CCOC(=O)CC(=O)CSc1[nH]c(=O)cc(C)c1C#N | 0.9 | 25.7 | 14.2 | 0.7
O=C(Nc1ccc(Oc2ccccc2)cc1)c1cnc2n(c1=O)CCS2 | 1 | 5.3 | 0.9 | 0.9
COC(=O)c1ccc(OCC(=O)c2ccccc2)cc1 | 0.3 | 29.9 | 74.9* | 0.7
N#Cc1ccccc1CSc1nc(N2CCCCC2)nc(N2CCCCC2)n1 | 0.9 | 48.7 | 10.3 | 0.5
O=P(CCN1CCCCC1)(c1ccccc1)c1ccccc1 | 1 | -2.0 | -1.0 | 1
COc1ccc(C(=O)C(CN2CCOCC2)c2ccccc2)cc1 (stereo not given) | 0.4 | -1.2 | 55.8* | 1
Cc1c(Cl)cccc1NC(=O)C1NC(=O)CC1c1ccccc1 (stereo not given) | 0.2 | 45.5 | 80.6* | 0.5
Cc1cccc(C)c1NC(=O)C(c1cccs1)N(Cc1ccco1)C(=O)Cn1nnc2ccccc21 (stereo not given) | 1 | 3.9 | 1.5 | 1
COCCOC(=O)C1=C(C)NC(=O)NC1c1c(F)cccc1Cl (stereo not given) | 0.7 | -2.5 | 29.5 | 1
Cc1ccc(S(=O)(=O)c2c(N)n(/N=C/c3ccco3)c3nc4ccccc4nc23)cc1C | 0.8 | 50.8* | 22.9 | 0.5
Cc1cccc(N(CC(=O)NC2CCCC2)C(=O)CCCC(=O)Nc2ccccn2)c1 | 0.2 | 61.7* | 78.1* | 0.4
CCOC(=O)C(CC)n1nc(C)n2c(cc3occc32)c1=O (stereo not given) | 0.9 | 71.2* | 12.3 | 0.3
COc1cccc(N(C(=O)CNC(=O)c2ccco2)C(C(=O)NC2CCCCC2)c2ccncc2)c1 (stereo not given) | 0.4 | 76.0* | 57.1* | 0.2
Cc1sc2ncnc(N3CCCCC3)c2c1C | 1 | -20.6 | -3.5 | 1.2
Cn1cnnc1SCC(=O)c1cc2ccccc2oc1=O | 1 | 15.0 | 0.5 | 0.8
COc1ccc(-n2c(SCC#N)nc3ccccc3c2=O)cc1 | 0.9 | 68.1* | 11.4 | 0.3
O=S(=O)(NCc1cc(-c2ccc(Cl)cc2)no1)c1ccc(Cl)cc1 | 0.7 | 18.5 | 30.8 | 0.8
COC(=O)CCn1nnc(-c2ccc(C(C)C)cc2)n1 | 1 | -13.2 | 3.6 | 1.1
CSc1cc(-c2ccc(Cl)cc2)n(Cc2ccccc2)c(=O)c1C#N | 1.1 | -12.2 | -6.6 | 1.1
CC(=O)Nc1ccc2nc(C3CCCCC3)[nH]c2c1 | 1 | 3.9 | -1.4 | 1
COc1ccc(CC(NC(C)=O)C(=O)NC2CCN(C(=O)Nc3ccc(Cl)cc3)CC2)cc1OC (stereo not given) | 0.9 | 10.3 | 5.3 | 0.9
CCCC(=O)CN1C(=O)C2(OCCO2)c2ccccc21 | 0.9 | 10.8 | 5.9 | 0.9
OCC(CO)(CO)n1cnnn1 | 0.9 | 23.3 | 5.1 | 0.8
CN(Cc1nc(-c2cccnc2)no1)S(=O)(=O)c1ccc2ccccc2c1 | 0.1 | 27.4 | 86.0* | 0.7
N#Cc1c(NCCO)nc(NCc2ccccc2)c2c1CCN(Cc1ccccc1)C2 | 0.7 | 94.3* | 25.7 | 0.1
SMILES | CYP2C19 activ | CYP2C9 inh | CYP2C19 inhib | CYP2C9 act
Cc1csc(=Nc2c(C)n(C)n(-c3ccccc3)c2=O)n1Cc1ccccc1 | 0.2 | 42.3 | 82.0* | 0.6
O=C(O)C1CC(=O)N(c2ccc(OCc3ccc(Cl)cc3Cl)cc2)C1 (stereo not given) | 1 | -27.5 | 3.5 | 1.3
Cc1cc([N+](=O)[O-])ccc1NCc1ccccc1 | 0.1 | 51.9* | 87.2* | 0.5
Nc1nnc(SCc2cccc(C(F)(F)F)c2)s1 | 0 | -26.4 | 95.5* | 1.3
C=CCn1c(N)c(C(=O)Nc2ccc(C)cc2)sc1=S | 0.9 | 8.5 | 6.2 | 0.9
COc1ccc(CCNC(=O)CCC(=O)N2CCN(S(=O)(=O)c3ccc(Cl)cc3)CC2)cc1OC | 1 | 14.4 | 0.5 | 0.9
